Most compounds without a hit are left out; they make up all but 2.3% or so of the library.
GBA activity: modulators of human glucocerebrosidase; 48,000 tested, 1.1% active; Potency, µM; purified enzyme, resorufin glucoside fluorescence (screen aimed at inhibitors), 20 min; P04062; in the data active = potency below about 15 µM; inconclusive = mostly about 16 µM to 33 µM;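 note: the screen sought inhibitors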
Target sequence (P04062 whole entry, looked up): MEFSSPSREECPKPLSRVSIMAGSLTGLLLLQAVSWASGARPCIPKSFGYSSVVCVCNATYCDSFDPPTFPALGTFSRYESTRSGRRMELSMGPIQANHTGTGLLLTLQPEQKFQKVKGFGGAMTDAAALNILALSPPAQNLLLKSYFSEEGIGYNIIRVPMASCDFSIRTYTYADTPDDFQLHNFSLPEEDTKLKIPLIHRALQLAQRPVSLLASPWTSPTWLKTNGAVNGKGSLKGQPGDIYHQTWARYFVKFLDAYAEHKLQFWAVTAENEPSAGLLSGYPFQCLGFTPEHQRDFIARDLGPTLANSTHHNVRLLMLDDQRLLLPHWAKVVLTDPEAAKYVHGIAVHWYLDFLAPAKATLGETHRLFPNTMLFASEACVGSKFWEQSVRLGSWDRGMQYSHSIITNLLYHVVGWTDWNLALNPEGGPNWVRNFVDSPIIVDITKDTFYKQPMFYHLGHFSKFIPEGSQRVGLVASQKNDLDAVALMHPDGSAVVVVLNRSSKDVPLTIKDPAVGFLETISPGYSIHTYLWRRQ
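Wild-type enzyme at 0.2 nM final in 50mM citric acid/KH2PO4, 10mM sodium taurocholate, 0.01% tween-20, pH 5.9, with resorufin beta-D-glucopyranoside at 30 uM final. Compounds titrated, 20 min at RT, red fluorescence read; AC50 from titration.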
Bst PK mod: modulators of Bacillus stearothermophilus pyruvate kinase. Potency, µM. 51,000 tested, 1.2% active. purified pyruvate kinase, luminescence ATP production; ribose 5-phosphate activator present at AC10; in the data active = potency below about 11 µM; inconclusive = mostly about 12 µM to 25 µM;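 the screen sought inhibitors and activators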;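 note: scaled between full activation by ribose 5 phosphate and full inhibition by luteolin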
* hit, by the source's call. Potency is the fitted concentration of half-maximal effect.

For COc1ccc(O)c(-c2cc(-c3cccs3)[nH]n2)c1 the results were GBA activity >77 and Bst PK mod inconclusive.
Cc1cccc(C)c1OCC(=O)Nn1c(C)nc2ccccc2c1=O was read as Bst PK mod >57.
N#Cc1ccccc1NC(=O)c1ccccc1OCC(=O)NCc1ccco1 was read as GBA activity >77 and Bst PK mod >57.
CCOC(=O)c1cnc(-n2cc(C)cn2)nc1Nc1ccccc1OC was read as GBA activity 12* and Bst PK mod >57.
`Cc1cc(C)nc(SCc2nnc(SCC(=O)N3CCCc4ccccc43)o2)n1` gave GBA activity >77 and Bst PK mod >57.
Cc1ccnc(NC(=O)c2cc(S(=O)(=O)N3CCCCC3)ccc2Cl)c1 was read as GBA activity >77 and Bst PK mod >57.
Screening CCOC(=O)C1CC=C(Cl)CC1C(=O)Nc1nccs1 (stereo not given) returned GBA activity >77 and Bst PK mod >57.
`CCc1nnc2c3cnn(-c4ccc(C)c(C)c4)c3ncn12` gave GBA activity 0.21* and Bst PK mod >57.
Screening CC(C)(C)CC(=O)N1CCC(c2nc3c(nnn3Cc3c(F)cccc3Cl)c(=O)[nH]2)CC1 returned GBA activity inactive and Bst PK mod >57.
For CCOC(=O)c1c(C)[nH]c(C(=O)COC(=O)c2ccc(F)c(S(=O)(=O)N3CCOCC3)c2)c1C the results were GBA activity >77 and Bst PK mod >57.
For Cc1ccc(C)c(N(C(=O)Cn2nnc(-c3cccs3)n2)C(C(=O)NC2CC2)c2ccc(C)o2)c1 (stereo not given) the results were GBA activity 12* and Bst PK mod >57.
Screening O=C(CN1C(=O)C2(OCCO2)c2ccccc21)c1ccc(Br)cc1 returned GBA activity >77 and Bst PK mod >57.
N/C(=N\c1nc2c(c(=O)[nH]1)CCCC2)Nc1ccccc1 was read as GBA activity >77.
For COc1ccc(-c2cc3nc4n(c(=O)c3s2)CCOC4)cc1 the results were Bst PK mod 6.7*.
Cc1nc(NC(=O)c2ccccc2)sc1-c1csc(N)n1 was read as GBA activity >77 and Bst PK mod inactive.
`COC(=O)CSc1nnc(CNC(=O)Cc2ccccc2)n1-c1ccccc1OC` gave GBA activity >77 and Bst PK mod >57.
For CCOc1ccc(-n2c(SCc3ccc(C(=O)OC)o3)nc3c(c2=O)SCC3)cc1 the results were GBA activity inactive and Bst PK mod >57.
`O=C1C(=O)N(CCCN2CCOCC2)C(c2ccccn2)/C1=C(\O)c1ccc2c(c1)OCCO2` (stereo not given) gave GBA activity >77 and Bst PK mod >57.
O=C(c1cnc(N2CCN(c3ncccn3)CC2)c2ccccc12)N1CCN(c2ncccn2)CC1 was read as GBA activity >77 and Bst PK mod >57.
`CCCOc1ccc(N2CC(C(=O)NC(C)C)CC2=O)cc1` (stereo not given) gave GBA activity >77 and Bst PK mod >57.
`O=C(O)c1cc(NCc2ccccc2C(F)(F)F)ccc1N1CCOCC1` gave GBA activity 13* and Bst PK mod >57.
`CCCCn1cnc2cc(NCc3cccc(OC)c3O)ccc21` gave GBA activity inconclusive and Bst PK mod >57.
`O=C(c1ccccc1)c1cc(-c2ccccc2)on1` gave Bst PK mod 1.9*.
CCOc1ccc(NC(=O)c2cccc3c2C(=O)N(Cc2cccnc2)C3)cc1 was read as GBA activity >77 and Bst PK mod 4.2*.
`CSc1nc2sc3c(c2c2nnnn12)CCCC3` gave Bst PK mod >26.
For Cc1ccc(-c2cc(C(=O)N3CCCC3)no2)cc1 the results were GBA activity >77 and Bst PK mod 7.9*.
Screening CCCCOC(=O)CSc1nc(N)c(C#N)c(-c2ccc(OCC)cc2)c1C#N returned GBA activity >77 and Bst PK mod >57.
For Cc1nonc1NC(=O)Nc1cccnc1 the results were GBA activity inconclusive and Bst PK mod >57.
`CCOC(=O)c1cnc(-n2nc(C)cc2C)nc1Nc1ccc(N(C)C)cc1` gave GBA activity >77 and Bst PK mod >57.
For CCn1cnc2cc(NCc3cccc(OC)c3O)ccc21 the results were GBA activity 14*.
Screening c1coc(-c2nnc3sc(Cc4cccs4)nn23)c1 returned Bst PK mod >11.
For COc1ccc2oc(=O)c(-c3nnc(NCc4ccco4)s3)cc2c1 the results were GBA activity 9.9* and Bst PK mod >57.
`Cc1ccc(-n2nc(C)c(C3C(C#N)=C(N)OC4=C3C(=O)CC(C)(C)C4)c2Cl)cc1` (stereo not given) gave GBA activity 4.8* and Bst PK mod >57.
Screening COc1cccc(OCC(O)CN(CCO)Cc2ccccc2)c1 (stereo not given) returned GBA activity 13* and Bst PK mod >57.
Screening Cc1ccc(C(=O)Cn2c(NCCO)nc3ccccc32)cc1 returned GBA activity 14* and Bst PK mod >57.
Screening COc1ccc2sc(NC(=O)c3ccco3)nc2c1 returned GBA activity >77 and Bst PK mod 5.4*.

Bioassay records (PubChem)
